An excerpt weighted towards active compounds, which were near 19% of everything screened.
DT40 TDP1 CPT – qHTS for Inhibitors of human tyrosyl-DNA phosphodiesterase 1 (TDP1): qHTS in cells in presence of CPT. chicken DT40 Tdp1-/-;hTDP1 cells + 20 nM CPT, ATP luminescence, 48 h. Potency, µM (series often up to 46.2 µM), actives largely listed as inhibitors. hit rate 12% among 420,000; further: nearly all actives have a fitted effect of over 55% in size
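Chicken DT40 Tdp1-/- cells stably complemented with human TDP1 were seeded at 400 cells/well in medium containing 20 nM camptothecin, exposed to pin-transferred compounds, and grown at 37 °C for at least 48 hr. Viability was read as ATP luminescence.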
RORgamma inh – qHTS for inhibitors of ROR gamma transcriptional activity | Drosophila S2 Gal4-RORgamma UAS-luciferase reporter, 20 h | Potency, µM (titrated, usually from 53.6 µM), hits mostly inhibitors | hit rate 5.4% among 310,000; further: nearly all actives have a fitted effect of over 60% in size
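Luminescence from a UAS-regulated Photinus luciferase reporter in stably transfected Drosophila Schneider cells is measured; decreased signal marks ROR gamma inhibition. Fusion expression is induced by 700 uM copper sulfate for 20 hr.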
Gal4-VP16 FLuc – VP16 counterscreen qHTS for inhibitors of ROR gamma transcriptional activity. Potency, µM (doses to about 53.6 µM), hits mostly inhibitors. Drosophila S2 Gal4-VP16 UAS-luciferase, luminescence, 20 h. hit rate 3.5% among 310,000. AID 2546, 2010;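 further: Gal4-VP16 expression switched on by copper sulfate through the metallothionein promoter; nearly all actives have a fitted effect of over 50% in size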
DT40 TDP1 no CPT – qHTS for Inhibitors of human tyrosyl-DNA phosphodiesterase 1 (TDP1): qHTS in cells in absence of CPT; AID 686978, 2013; hit rate 15% among 420,000; DT40 Tdp1-/- hTDP1 cells, no CPT, ATP luminescence, 48 h; Potency, µM (doses to about 46.2 µM), most hits filed as inhibitors; further: nearly all actives have a fitted effect of over 55% in size
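Camptothecin absent (DMSO only). Human TDP1-complemented DT40 knockout cells, 400 cells/well, 37 °C for minimum 48 hr; ATP measured via CellTiter-Glo, 30 min dark incubation, luminescence.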
TDP1 block – qHTS Assay for Inhibitors of Tyrosyl-DNA Phosphodiesterase (TDP1). Tyrosyl-DNA phosphodiesterase 1 (Homo sapiens), Q9NUW8. recombinant TDP1, AlphaScreen DNA substrate cleavage. Potency, µM (series often up to 130 µM), usual class: inhibitors. hit rate 0.28% among 350,000. AID 485290, 2010; further: nearly all actives have a fitted effect of over 40% in size
Target sequence (Q9NUW8 whole entry, looked up): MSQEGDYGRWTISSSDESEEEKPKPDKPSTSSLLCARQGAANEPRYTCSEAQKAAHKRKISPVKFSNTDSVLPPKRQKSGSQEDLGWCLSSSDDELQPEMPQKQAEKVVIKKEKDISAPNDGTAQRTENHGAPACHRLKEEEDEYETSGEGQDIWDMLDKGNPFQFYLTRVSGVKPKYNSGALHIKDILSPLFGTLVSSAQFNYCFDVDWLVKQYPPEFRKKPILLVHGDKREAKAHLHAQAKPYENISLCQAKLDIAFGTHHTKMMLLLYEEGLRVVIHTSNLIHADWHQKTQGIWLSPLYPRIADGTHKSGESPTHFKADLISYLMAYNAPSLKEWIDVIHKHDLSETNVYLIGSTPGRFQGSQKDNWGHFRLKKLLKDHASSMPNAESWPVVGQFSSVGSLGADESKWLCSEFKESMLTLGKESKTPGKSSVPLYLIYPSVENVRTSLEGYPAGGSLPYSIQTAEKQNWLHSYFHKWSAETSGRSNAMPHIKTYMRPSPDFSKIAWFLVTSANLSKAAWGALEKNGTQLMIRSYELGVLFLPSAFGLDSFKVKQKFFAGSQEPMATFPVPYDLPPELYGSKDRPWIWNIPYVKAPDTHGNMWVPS
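Tdp1 1 nM final; 15 min RT w/ cpd; substrate 15 nM, 5 min; beads 10 ug/ml, 10 min; AlphaScreen read. Neg ctrl: no enzyme.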
Numbers stand for hits; – = inactive; ? = inconclusive; · = no result shown; ! = not confirmed by another sample; [ ] = dose if it differs, or a comment. The call rests on the fitted dose curve; in most records, active means well fitted curve in the direction sought with a large enough effect; inconclusive means small, poorly fitted or top-dose-only effect, or another doubt; inactive means no such curve, though single readings can be large; an effect the other way counts as inactive or inconclusive.

SMILES | DT40 TDP1 CPT | RORgamma inh | Gal4-VP16 FLuc | DT40 TDP1 no CPT | TDP1 block
O=C(CSCc1cnn(-c2ccccc2)c1-n1cccc1)N1CCN(Cc2ccccc2)CC1 | ? | – | – | 13µM | –
Cc1ccc(NC(=O)CSc2nnc(-c3ccc(Br)cc3)o2)c(C)c1 | ? | · | · | – | –
CN1c2ccccc2C(C)(C)C12CCCC(=O)N2 (stereo not given) | 29µM | – | – | ? | –
Cc1ccc(C(=O)Nc2c(C)cc(-c3ccccc3)oc2=O)cc1 | – | – | – | – | –
COc1ccccc1NC(=S)N1CCN(Cc2ccccc2)CC1 | ? | – | – | ? | –
CC(=O)N1CCCC(N2CCN(c3cccc(C(F)(F)F)c3)CC2)C1 (stereo not given) | – | – | – | – | ·
CCn1c(-c2cccnc2)nc2cc(NC(=O)COC)cc(C(=O)N3CCOc4ccccc4C3)c21 | – | · | · | – | ·
Cc1ccc(-n2nnnc2C(Cl)(Cl)c2nnnn2-c2ccc(C)cc2)cc1 | 2.9µM | 18µM | 7.1µM | 2.6µM | –
Cc1cc(-c2nn(-c3ccccc3F)cc2CN(C)CC(O)CO)c(C)s1 (stereo not given) | – | – | – | – | ·
CCc1ccc(OCC(=O)NC(NC(=S)Nc2ccc(C)cc2C)C(Cl)(Cl)Cl)cc1 (stereo not given) | ? | 10µM | ? | 23µM | –
O=C(Nc1cccc(Cl)c1)OCc1cncs1 | – | ? | – | ? | –
Cc1noc(Cn2c(=O)c3cc4c(cc3n(CC(=O)Nc3ccccc3Br)c2=O)OCO4)n1 | – | · | · | – | –
C/C=C/c1ccc(OCCCNCC(C)O)c(OC)c1 (stereo not given) | ? | – | – | ? | –
COc1cc(OC)c(NC(=O)CC(C)=O)cc1Cl | – | ? | – | – | –
Cc1cc(C(=O)N2CCC2(C)C(=O)NS(=O)(=O)c2ccc(Cl)cc2)nn1C (stereo not given) | – | · | · | – | ·
COc1cccc(C(c2nnnn2Cc2ccccc2)N2CCN(C(=O)c3ccco3)CC2)c1OC (stereo not given) | ? | – | – | 23.1µM | –
C=C1C(=O)O[C@H]2C[C@H]1[C@@H](OC(C)=O)C/C(C)=C/CC/C(C)=C\CC[C@]2(C)O | 2.59µM | · | · | 2.91µM | ·
COC(=O)CN(n1cnnc1)S(=O)(=O)c1ccccc1Cl | – | – | – | – | –
CC(=O)C(Sc1ccc2nnc(-c3ccc(C)cc3)n2n1)C(C)=O | 12µM | ? | ? | 21µM | –
CCCc1cc(=O)oc2cc(OCC(=O)NCCCN3CCCC3=O)ccc12 | – | – | – | – | –
Fc1cccc(NC(=S)Nc2cccc3ccccc23)c1 | – | – | – | – | –
CCN(CC)S(=O)(=O)c1ccc2oc(C(=O)NCc3ccccc3OC)c(C)c2c1 | 7.31µM | · | · | 10.3µM | –
CCc1c(C2(O)CCCCC2)[nH]c2ccc(C(=O)OC)cc12 | ? | · | · | – | ·
Cc1ccc(-c2cc(NC=O)c3ncc(-c4cnn(C)c4)n3c2)cc1 | 4.11µM | · | · | 3.66µM | ·
Cc1ccc(-n2nnnc2SCC(=O)Nc2cccc(NC(=O)c3ccco3)c2)cc1C | ? | ? | – | 16µM | –
SMILES | DT40 TDP1 CPT | RORgamma inh | Gal4-VP16 FLuc | DT40 TDP1 no CPT | TDP1 block
O=C(CN1C(=O)C2CC=CCC2C1=O)NCc1cccs1 (stereo not given) | – | – | – | – | –
CCC(=O)Nc1cccc(-c2cn3c(C)csc3n2)c1 | – | · | · | – | –
O=C(Cn1cc(SCc2cccc(F)c2)c2ccccc21)N1CCOCC1 | ? | · | · | ? | –
CCOc1cccc(C2C=C(c3ccc4c(c3)OCO4)NC(c3ccc(Cl)cc3)N2)c1O (stereo not given) | 10µM | · | · | 13µM | –
CN1CCCC(CN(C)C(=O)c2cnn(-c3nccc(-c4ccccc4C(F)(F)F)n3)c2C2CC2)C1 (stereo not given) | –[9.04 µM] | · | · | – | ·
COc1ccc(C(=O)c2ccc(C)cc2)c(OC)c1OC | 23.1µM | · | · | 18.4µM | ·
CCOc1ccc(S(=O)(=O)N2CCN(C(=O)C3CSC4(C)CCC(=O)N34)CC2)cc1 (stereo not given) | – | · | · | – | –
CCc1cc(OCCN(C)C)ccc1Cl | – | – | – | – | –
O=C1C(=O)N(CCCN2CCOCC2)C(c2ccc(Cl)cc2)/C1=C(\O)c1ccc2c(c1)OCCO2 (stereo not given) | ? | – | – | – | –
CN(C)c1ccc(-c2ccnc3c2CC(C)(C(=O)NCC2CCOCC2)O3)cc1 (stereo not given) | 16.4µM | · | · | 13µM | ·
NC(=S)N1OC[C@@H]2COc3ccc4ccccc4c3[C@@H]21 | 18.4µM | ? | – | 18.4µM | –
Cc1c(N=Nc2ccc(O)cc2)c(=O)n(-c2ccccc2)n1C | – | – | – | – | –
CC(C)c1ccc(-c2nnn(CC(=O)N3CCCCC3)n2)cc1 | – | – | – | – | ·
COC(=O)c1ccc(COC(=O)c2ccc(CS(=O)(=O)c3ccc(C)cc3)cc2)cc1 | – | – | – | – | –
Cc1sc2ncnc(N3CCC(C(=O)N(C)CC(=O)Nc4ccc(Cl)c(C(F)(F)F)c4)CC3)c2c1C | ? | · | · | 15µM | –
CC(C)C1C(=O)N(Cc2cn(CCC3OCCCO3)nn2)CCS(=O)(=O)N1Cc1ccc(-c2cccc(N(C)C)c2)cc1 (stereo not given) | – | · | · | – | ·
CC(C)Oc1ccc(S(=O)(=O)N2CCOCC2)cc1NC(=O)Cc1ccsc1 | 20.6µM | · | · | ? | –
CC1CC(C)CN(CCCNC(=O)c2ccc3c(c2)N(Cc2ccccc2)C(=O)c2ccccc2S3=O)C1 (stereo not given) | ? | 11µM | – | ? | –
CC1CCCCC1NC(=O)c1cc2c(=O)n3ccccc3nc2n1C (stereo not given) | 23µM | ? | – | 16µM | –
CCNC(=S)NCCN1CCOCC1 | – | – | – | – | –
Brc1ccc[n+](CCC2CCCCC2)c1 | ? | · | · | 10µM | ·
Cc1ccc(N2CCN(C(=O)c3nn(C)c4c3CS(=O)(=O)c3ccccc3-4)CC2C)cc1 (stereo not given) | 21µM! | – | – | ? | –
CCCCN(CC)CCCNC(=O)c1cc2c(-c3ccc(OC)c(OC)c3)nn(C)c2s1 | ? | – | – | ? | –
NC(CCc1ccccc1)c1csc(Nc2ccc(C(=O)NCCCO)cn2)n1 (stereo not given) | – | · | · | – | ·
O=C(CCN1CCOCC1)c1ccc(Cl)cc1 | 2.9µM | ? | ? | 2.6µM | –
SMILES | DT40 TDP1 CPT | RORgamma inh | Gal4-VP16 FLuc | DT40 TDP1 no CPT | TDP1 block
Cc1[nH]c2ccccc2c1/C=C/C(=O)c1ccccc1 | ? | ? | – | ? | –
COc1cccc(N2C(=O)C(CC(=O)Nc3cccc(F)c3)N(C3CCCC3)C2=O)c1 (stereo not given) | – | · | · | – | –
CC(=O)C1=C(c2cccc([N+](=O)[O-])c2)N(C(C)=O)n2c(C)nnc2S1 | 4.6µM | 5µM | ? | 1.8µM | –
COc1ccc(N2CCN(C(CNC(=O)c3ccc(C)cc3)c3ccc4c(c3)OCO4)CC2)cc1 (stereo not given) | 8.2µM | · | · | 5.8µM | –
O=C(NC(=S)N(CCO)Cc1ccccc1)c1ccc(S(=O)(=O)N2CCCC2)cc1 | ? | 2.2µM | 4.5µM | ? | –
O=c1c(Cl)c(NCc2ccc(F)cc2)cnn1C12CC3CC(CC(C3)C1)C2 | 16µM | –[10 µM] | ? | 16µM | –
COc1cc2c(cc1OC)CN(c1nc(CN3CCCCC3)nc3sc4c(c13)CCCC4)CC2 | ? | 11µM | ? | ? | –
COc1ccc(CC(=O)NCc2nnc(SCC(=O)c3ccc(OC)cc3)n2C)cc1 | – | – | – | – | –
Cn1nc([N+](=O)[O-])c(C(C#N)c2nc3ccccc3n2C)c(Cl)c1=O (stereo not given) | ? | – | – | 23µM | –
CCOc1ccc(NS(=O)(=O)c2cc(NC(=O)C3CC3)ccc2C)cc1Br | ? | · | · | 21µM | –

Source: PubChem (National Center for Advancing Translational Sciences (NCATS))
